Screening results deposited in PubChem by several laboratories.
Only some compounds are listed: those with a hit (about 1.6% of all), similar ones and a draw of the others.
PABP1 MLLE inh – inhibitors of PABP1 MLLE–PAM2 peptide binding, primary screen, biochemical, fluorescence polarization, FITC-PAM2, GST-MLLE. inhibition, % at 20 µM. AID 588489, 2011. hit rate 0.36% among 360,000; in the data active = inhibition above about 35%, passing the limit was not always enough;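 also: plate controls were DMSO wells with GST-MLLE for no effect and wells lacking GST-MLLE protein for full effect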
eIF4E-4G inh – eIF4E–eIF4G protein interaction inhibitors, primary screen, biochemical, uHTS, TR-FRET, eIF4GI fragment. Eukaryotic translation initiation factor 4E (Mus musculus) + Eukaryotic translation …. TR-FRET eIF4E-eIF4GI(517-606) binding, 2 h. inhibition, % at 21.7 µM. hit rate 0.37% among 220,000. AID 782, 2007;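 active = inhibition above about 30%, limit read from the data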;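 also: 0% = full FRET control wells and 100% = background wells lacking eIF4GI fragment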
PERK inh – block of dimerizer-induced PERK translation repression, primary screen, PERK inhibitor project, CHO PERK-DD cells, SEAP luminescence, HTS. hit rate 0.17% among 220,000. AID 1416, 2008. CHO PERK-DD fusion, SEAP luminescence translation reporter. inhibition, % at 5.6 µM. Eukaryotic translation initiation factor 2-alpha kinase 3 (Homo sapiens), Q9NZJ5;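 active = inhibition above the mean inhibition of all tested compounds plus 3 SD, set separately per screening campaign, cut at about 2.9% in these data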;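 also: PERK kinase domain activated by AP20187 dimerizer at 100 nM; 0% = DMSO with dimerizer and 100% = rapamycin at 8.4 µM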
PABP polyA inh – PABP poly(A) RNA binding inhibitors, primary screen, biochemical, fluorescence polarization, uHTS. inhibition, % at 35 µM. Polyadenylate-binding protein 1 (Homo sapiens), P11940. AID 2014, 2009. hit rate 1% among 290,000;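 also: calls also rest on retests at 20 µM and on dose response follow-up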
eIF4H inh – human eIF4H binding inhibitors, primary screen, translation initiation inhibitor project, biochemical, uHTS, fluorescence polarization | inhibition, % at 35 µM | eIF4H fluorescence polarization binding assay | AID 2012, 2009 | Eukaryotic translation initiation factor 4H (Homo sapiens), Q15056 | hit rate 0.94% among 290,000;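 also: calls also rest on retests at 20 µM and on dose response follow-up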
* hit, by the source's call; i = inactive; u = inconclusive; x = not tested or not shown; + = active, no number. Unless noted, no rule for the calls is given here.

SMILES	PABP1 MLLE inh	eIF4E-4G inh	PERK inh	PABP polyA inh	eIF4H inh
Cc1nc2cc(-c3ccsc3-n3c(C)ccc3C)[nH]n2c(=O)c1Cl	4	1	2	83*	85*
O=C(O)CCN1C(=O)C(=C2CCCCCC2)SC1=S	45*	5	2	29	-7
O=[N+]([O-])c1ccc(SCc2ccco2)cc1N1CCOCC1	1	0	1	11	-3
N#Cc1c(N2CCN(c3ccc(F)cc3)CC2)nc(N)c2c(N)nc3c(c12)CC(=O)N3C1CC1	-29	5	0	8.0*	u
Cc1cc(C(=O)O)ccc1-c1ccc(/C=C2\NC(=O)N(Cc3ccc(F)cc3)C2=O)o1	-4	5	1	68*	81*
O=c1cc(O)n(-c2ccccc2F)c(=S)[nH]1	-2	-1	0	64*	46*
COc1ccc(CC(=O)NCC2(N3CCCCC3)CCCCC2)cc1	-11	2	0	-16	-5
CCOC(=O)COn1c(=O)c(-c2cc3ccccc3o2)[n+]([O-])c2ccccc21	20	-8	0	42*	64
O=C(NC1CCCC1)c1ccc2nc(-c3ccco3)c(-c3ccco3)nc2c1	34	15	0	60*	102*
OCc1cc(-c2ccccn2)no1	5	x	x	x	x
CCc1cccc(NC(=O)CSC2=NS(=O)(=O)c3ccccc32)c1	35	2	0	8	2
C/C=C(\C)C(=O)Nc1cccc(C2=NOC3(C2)C[C@@H](C(N)=O)N(C(=O)/C(C)=C/C)C3)c1 (stereo partly specified)	7	96*	x	11	-8
COC(=O)C1(Cc2ccc(O)c(CC3OC3(C)C)c2)OC(=O)C(O)=C1c1ccc(O)cc1 (stereo unspecified)	-5	96*	x	23	22
CSCCC1C(C#N)=C(N)Oc2n[nH]c(-c3cccs3)c21 (stereo unspecified)	10	0	3.1*	9	5
CC1CCN(C(=O)Cn2c(=O)n(-c3ccc(F)cc3)c(=O)c3sccc32)CC1	3	4	1	-8	0
Cc1ccc(-n2cccc2/C=C2\C(=N)N3N=C(c4ccco4)SC3=NC2=O)cc1	-27	56*	0	2	81
O=S(=O)(Nc1nc2ccccc2nc1-[n+]1cccc(N=C([O-])c2ccccc2Cl)c1)c1ccccc1	x	0	0	u	u
CCN(CCO)c1nc(SC)nc2c1sc1nc(-c3ccco3)c3c(c12)CCC3	21	4	1	73*	85*
CN(C(=O)COC(=O)c1cc(S(=O)(=O)N(C)C)ccc1Cl)C1CCS(=O)(=O)C1 (stereo unspecified)	-23	x	x	x	x
CC(=O)NC(=S)Nc1ccc(NC(=S)NC(=O)/C=C/c2ccco2)cc1	14	-1	0	x	x
COC(=O)[C@@]1(C)[C@H]2C(=O)N(Cc3ccccc3)C(=O)[C@H]2[C@H]2CN=C(SCC(=O)c3ccccc3)N21	43*	x	x	x	x
CC1(OC(=O)CCc2ccccc2)C(=O)C=C2C=C(c3ccc(C#N)cc3)N(C3CC3)C=C2C1=O (stereo unspecified)	-21	-4	x	38*	65
C[C@H]1O[C@@H](O[C@H]2CC[C@@]3(C)C(CC[C@]4(C)C3C=CC3=C5CC(C)(C)CC[C@]5(CO)[C@H](O)C[C@]34C)[C@]2(C)CO)[C@H](O)[C@@H](O[C@@H]2O[C@H](CO)[C@@H](O)[C@H](O)[C@H]2O)[C@H]1O (stereo partly specified)	2	x	x	x	x
Nc1nc2c(s1)CCc1c-2cnn1-c1ccccc1	-22	39*	0	6	0
COc1ccc(Sc2nnc(Cc3ccccc3)c3ccccc23)cc1	40*	-4	1	8	-11
SMILES	PABP1 MLLE inh	eIF4E-4G inh	PERK inh	PABP polyA inh	eIF4H inh
COC(=O)C1=NN(c2ccccc2OC)C2C(=O)N(c3ccccc3OC)C(=O)C12 (stereo unspecified)	2	6	0	-6	-1
COC(=O)/C=c1/s/c(=C(/C#N)C(=O)N2CCCCC2)n(-c2ccccc2)c1=O	18	4	0	-8	4
O=C(O)c1ccc(-c2cccc([N+](=O)[O-])c2)o1	-2	-4	0	68	4
Cn1c(=O)c2ncn(CC(=O)Nc3ccc4c5c(cccc35)CC4)c2n(C)c1=O	7	3	0	55*	47*
COc1ccc(Cc2nc(-c3ccccn3)no2)cc1	-1	3	1	-11	-5
O=C(/C=C/c1ccco1)NC(=S)NNC(=O)c1ccco1	7	2	0	9.4*	92
COc1ccc(NS(=O)(=O)c2ccc(C)c(C(=O)OC(C)C(=O)N3CCOCC3)c2)cc1 (stereo unspecified)	3	x	x	x	x
CCCNC(=O)C(=O)N/N=C/c1cccs1	0	0	1	-11	2
COc1nccnc1NS(=O)(=O)c1ccc(NC(=S)NC(=O)c2cccc(F)c2)cc1	29	3	0	2	-10
CC[n+]1c(/C=C/c2ccc(OC(C)=O)c(OC)c2)ccc2ccccc21	-135	x	x	55	4
N#Cc1c(NCCCO)nc(NCc2ccccc2)c2c1CCN(Cc1ccccc1)C2	32	8	-1	u	u
Nc1ncnc2oc(-c3ccco3)c(-c3ccco3)c12	21	11	1	94*	104*
COc1cc(C2Nc3cccc4cccc(c34)N2)cc(OC)c1O	17	14	0	17	86
CCN(CC)S(=O)(=O)c1ccc(Cl)c(C(=O)Oc2cccnc2)c1	7	58*	1	10	29
Cc1nc2cc(-c3sccc3-n3cccc3)nn2c(C)c1C	1	0	-1	10	3
COc1ccc(CNC(=O)Nc2nnc([C@H]3C[C@H](O)[C@@H](CO)O3)s2)cc1	2	x	x	x	x
CN(C)c1ccccc1-c1cc(NC=O)c2ncc(-c3cccc(C(F)(F)F)c3)n2c1	i	x	x	x	x
Cc1cc2ncn(C(=O)c3cc(-c4ccccc4)nc4ccccc34)c2cc1C	11	0	0	50*	+
O=C(NNC(=O)OCc1ccccc1)OCc1ccccc1	-14	x	x	x	x
Cc1cc(C(=O)CSc2nnc(-c3ccc(OC(F)F)cc3)o2)c(C)n1Cc1cccs1	-118	2	1	85*	57*
O=C(CSc1n[nH]c(=O)[nH]c1=O)Nc1ccc2c(c1)C(=O)c1ccccc1C2=O	13	18	1	75*	98*
O=C(Cc1ccc2c(c1)CCCC2)Nc1ccccc1Br	38*	-1	-1	1	-8
COc1ccccc1NCCC(=O)OCC(=O)NCc1ccco1	-4	9	2	45*	96*
O=C(Nc1ccc(N2CCOCC2)c(S(=O)(=O)Nc2ccc(Cl)cc2)c1)c1cnccn1	40*	-3	1	3	-4
COc1ccc(Cc2nnc(SCc3nc4ccccc4c(=O)[nH]3)o2)cc1	-28	3	0	20	0
